# Whole data set: some 33,000 sequences, median “E-score (-0.5 to 0.5)” near -0.015, cut for the highest 2% near 0.3. This is one part of a sample in which the highest values are shown more often than they occur.
# Target: T1, Abf1 (UniProt P14164)
# T1 sequence: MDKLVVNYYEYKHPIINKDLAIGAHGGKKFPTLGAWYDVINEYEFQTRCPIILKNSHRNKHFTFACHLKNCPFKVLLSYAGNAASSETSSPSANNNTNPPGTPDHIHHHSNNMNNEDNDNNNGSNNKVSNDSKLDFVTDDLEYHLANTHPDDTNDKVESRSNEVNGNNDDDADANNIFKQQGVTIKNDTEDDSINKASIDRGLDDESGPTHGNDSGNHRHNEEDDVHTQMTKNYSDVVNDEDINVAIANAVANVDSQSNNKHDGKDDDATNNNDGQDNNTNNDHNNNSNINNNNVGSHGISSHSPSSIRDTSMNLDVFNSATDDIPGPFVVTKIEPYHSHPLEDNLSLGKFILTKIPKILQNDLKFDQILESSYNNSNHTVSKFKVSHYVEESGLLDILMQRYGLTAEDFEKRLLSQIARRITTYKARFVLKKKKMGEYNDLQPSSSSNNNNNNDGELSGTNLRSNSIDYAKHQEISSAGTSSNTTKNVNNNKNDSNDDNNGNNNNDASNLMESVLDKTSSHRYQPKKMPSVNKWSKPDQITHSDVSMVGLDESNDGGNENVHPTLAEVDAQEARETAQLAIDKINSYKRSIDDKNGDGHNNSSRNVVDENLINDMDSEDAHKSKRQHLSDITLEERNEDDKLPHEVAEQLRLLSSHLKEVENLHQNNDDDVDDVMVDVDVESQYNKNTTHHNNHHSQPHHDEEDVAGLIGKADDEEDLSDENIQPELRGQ
# Assay: PBM E-score (8-mer binding enrichment) (E-score (-0.5 to 0.5)); higher = stronger / more preferred TF binding
# Settings: protein concentration: 200 nM; construct: GST-full length
# Experimental: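 Universal 'all 10-mer' protein binding microarrays (Agilent AMADID 015681) probed with GST-tagged S. cerevisiae TFs (full-length or DBD) made by in vitro transcription/translation (PURExpress), about 100-200 nM. Bound TF was detected with fluorescent anti-GST. Each ungapped 8-mer (which stands for itself and its reverse complement) is scored by the PBM enrichment score (E-score), a modified Wilcoxon-Mann-Whitney statistic from -0.5 to +0.5, computed with the Universal PBM Analysis Suite. Scale: above 0.35 generally sequence-specific binding.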
row,Sequence,PBM E-score
1,GACTTCTC,0.167
2,GGCACGAA,0.103
3,CGAAGGGA,-0.118
4,TGATTCAA,0.0649
5,GCTATCAC,0.211
6,ACTCGTAA,0.173
7,AGGCGTTC,-0.191
8,CGGCAGGC,-0.0216
9,AATATCAA,0.0238
10,GTCACGAC,0.261
11,AGTGTGGA,-0.0464
12,TCGTACAA,0.402
13,GCTTCGTA,0.313
14,TCTTGTAA,0.0644
15,ATACAAAA,0.0848
16,GACGACAA,0.347
17,CTAGTGAC,0.316
18,CTGACAAC,-0.0598
19,CCGTACGA,0.451
20,ATGGTTTC,-0.0221
21,AGGTTGAA,0.0563
22,GAGTGACA,0.432
23,AAACAACG,0.0689
24,CGTATATC,0.255
25,GGTCGTAC,0.212

row,Sequence,PBM E-score
1,AGTATGAA,0.135
2,AGCCGTCC,0.0251
3,TTGATAAA,0.23
4,GTGACTAA,0.327
5,AATGACAG,0.16
6,CGATGATC,0.287
7,CAGTGAAA,0.0736
8,CACGTGCA,0.139
9,ATTAGTGG,0.1
10,CAGTACCC,-0.0706
11,AGGACAAT,0.125
12,ACTCTGAT,0.043
13,AGGTGACA,0.362
14,AACCGTGC,0.306
15,ACGACAAA,0.369
16,GGAGATGA,0.16
17,GCGTAGAA,0.0196
18,CTCAAAAG,-0.0587
19,AGCACTTG,-0.314
20,ATATACGC,0.146
21,GAACGATA,0.301
22,CTTGTGGA,-0.249
23,AGGTGACG,0.0988
24,ATTTAGCA,0.193
25,GATATACA,0.111

row,Sequence,PBM E-score
1,ACTATCAT,0.184
2,AACGAAGA,0.188
3,CATCGTCC,0.137
4,AGTCCACC,-0.0728
5,CATTCGCA,-0.1
6,GTCGTACA,0.383
7,AGTGACTC,0.149
8,ACAACGCT,-0.0795
9,GAAGAAAC,-0.133
10,ACGAAGAA,0.288
11,GGATGATA,0.31
12,AATGATAT,0.436
13,GAGTGATA,0.424
14,TGACGAAA,0.349
15,CGGGCGCA,-0.146
16,GGGTGACC,0.188
17,CTCGTCAA,0.0916
18,AAGCCGTA,0.193
19,CTGTGAAC,0.0459
20,CTGATGTA,-0.129
21,AAGAATGA,0.293
22,AACGTGAT,0.327
23,CTACGAAC,0.275
24,CCGATATA,0.0343
25,CTCGTGAA,0.224

row,Sequence,PBM E-score
1,ATCATCAG,0.16
2,GTCGTTTA,0.298
3,AGCGTACA,-0.121
4,AGGGTAAT,0.0413
5,TCCGTGAA,0.238
6,ACCGTATA,0.384
7,AAGATATA,0.162
8,AATATCAC,0.441
9,ATCGTCAT,0.349
10,AGTGACCA,0.308
11,GAATGACC,0.0136
12,ACGCAGTC,-0.224
13,TAGACGGA,0.122
14,GCTGATCA,0.139
15,CACGGCGG,0.00732
16,AGACAGTG,-0.0919
17,GGGGGCCA,-0.462
18,GAGCCTGA,-0.165
19,ACATCTAA,-0.0374
20,ACGATGAC,0.264
21,TGTAACAA,0.0346
22,ATACGACG,0.341
23,CAACCGAG,-0.0944
24,ACGCGGGC,-0.0155
25,CCTGATCA,0.112

row,Sequence,PBM E-score
1,CAGAAGGG,-0.136
2,ATAAATAT,0.316
3,CATAAGGC,0.16
4,TCTCTCCA,-0.031
5,ATCTTATG,0.0695
6,CGTGCCAG,0.148
7,CATTCGCC,0.0362
8,AGTTCGGG,0.0167
9,GGACATAA,-0.032
10,ACGTATGA,0.332
11,TAACGACA,0.31
12,CTACGTCA,0.146
13,GTATATAA,0.286
14,AAGACGAA,0.223
15,CCGTACCA,0.303
16,AGGTATGC,0.0905
17,ATTCGTGA,0.15
18,ATACGAAG,0.328
19,GGGCAGCA,-0.256
20,ATTGATGC,0.0481
21,CGTGTGAC,0.11
22,CACGATAA,0.296
23,CATATAAG,0.0553
24,AGAAACCT,-0.237
25,AATGTGCA,0.0308

row,Sequence,PBM E-score
1,ATTTATTG,0.0665
2,AGATAAGG,0.00618
3,AATGATGA,0.282
4,GGAGATAA,0.0908
5,CTCGTGCA,0.124
6,GATCAACC,0.005
7,ATCGCCCC,-0.113
8,CTATCGTC,0.252
9,CTATACGC,-0.0573
10,GGACGAAA,0.0999
11,CAGCTTTC,-0.00915
12,GCGAGTGA,0.137
13,ACACGAAG,0.269
14,ACTCGTGA,0.162
15,CAGTGAGC,-0.118
16,AGAGTGGC,-0.251
17,CTTACGAA,0.216
18,CTGACATA,0.0493
19,ATCGTGCA,0.282
20,GGCGTGCA,-0.0867
21,ACATTGAG,-0.169
22,GACATCAA,0.178
23,CCGTATGA,0.408
24,CTTATCAA,0.164
25,GTGGAGAA,0.0678

row,Sequence,PBM E-score
1,CATGACGG,0.0231
2,CACTAATA,0.255
3,GGAGGTCA,0.0571
4,GATATAAA,0.22
5,CAAAGTGA,0.28
6,ATCGTATG,0.302
7,GGACGTGA,0.0158
8,GGTGATAA,0.404
9,AGTATTTA,0.152
10,ACTGAAGT,-0.0998
11,AGGTAATG,0.0091
12,ATCATGTC,0.356
13,CTGGATGA,0.0651
14,ATGCAGCG,-0.174
15,ATACGTAC,0.165
16,AAATTGGC,-0.0692
17,CGTGACAA,0.375
18,TAGTACGA,0.287
19,ATTTTTTA,0.193
20,CGAGTGAG,-0.011
21,ACGTGACC,0.0122
22,CGTAGAAG,0.222
23,GGATGAAA,0.128
24,GGCTCGAC,-0.0785
25,GAATCGTC,0.239

row,Sequence,PBM E-score
1,CACTGTCA,0.234
2,GAGATCTA,-0.121
3,CTTTATCA,0.313
4,GGTGACCA,0.0526
5,ATCGTACG,0.394
6,CGTGGGAG,0.0501
7,ATACGATG,0.261
8,CCTACGTC,0.0219
9,AATGTCAA,-0.00569
10,ACATGATA,0.315
11,ACCCGGGT,-0.155
12,CTAGGAAG,-0.18
13,GCAGAACA,-0.122
14,GGGTGACA,0.257
15,ACGATGAA,0.2
16,AATTTCGT,0.36
17,AGTCGTTC,0.212
18,CTGCACGA,0.303
19,AAATGATA,0.409
20,AATTTACG,0.0813
21,CCTACGAC,0.288
22,GTCGTAAA,0.184
23,GTGGTCAA,0.0649
24,GCGATTTA,0.114
25,ATTGTCAG,0.141

row,Sequence,PBM E-score
1,CCGGATGA,-0.024
2,CGACGATC,0.298
3,ACCAAAAC,0.0329
4,GGTAGCTA,-0.16
5,GGTGACAC,0.238
6,CGATGAGA,0.19
7,ATGACACC,0.187
8,AGGGCTTC,0.0312
9,GATGATGC,0.152
10,CATCACTA,0.351
11,AACACGAA,0.205
12,AACCCTAA,0.00952
13,GGATAACA,0.0228
14,AGTATAAC,0.194
15,GATCCTGC,0.0793
16,AGACATAA,-0.0415
17,TAAACTCA,-0.0231
18,ACTCGTTG,-0.00197
19,GATCGCCC,0.0433
